# From PubChem BioAssay AID504467 (National Center for Advancing Translational Sciences (NCATS), 2011)
# The campaign covered roughly 330,000 compounds. About 7,700 (2.3%) were called active. Inconclusive results (about 26%) are left out. Only a selection was taken, and actives are over-represented in it overall. Values without a mark were called inactive. The call rests on the fitted dose curve; in most records, active means well fitted inhibition curve with a large enough effect; inconclusive means small, poorly fitted or top-dose-only effect, or effect the other way; inactive means flat fitted curve, though single readings scatter.
# Experiment: qHTS screen for small molecules that inhibit ELG1-dependent DNA repair in human embryonic kidney (HEK293T) cells expressing luciferase-tagged ELG1; further: nearly all actives have a fitted effect of over 55% in size
# Details: HEK293T ELG1-luciferase reporter, luminescence, 16 h, DNA damage induced by 5-fluorouridine; series mostly up to 46.1 µM; activity change, negative = inhibition: at the top concentration
# Outline: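 Step one: seed 2,000 cells per well. Step two: pin-transfer compound or DMSO alongside 5-fluorouridine. Step three: incubate 16 hr, 37 °C, 5% CO2. Step four: add ONE-Glo, wait 30 min, read luminescence.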
# On the % scale 0 is the no-effect control and ±100 the full control effect; potency means the concentration at half of the fitted maximal effect.
Compound,"activity change, negative = inhibition",Potency
COc1ccc(CCNC(=O)CSc2nnc(-c3cccc(F)c3)o2)cc1OC,-0.414%,–
Cc1ccc(-n2nc3c(=O)n(C(C)C(=O)NCc4ccc5c(c4)OCO5)nc(C)c3c2C)cc1 (stereo unspecified),-19.3%,–
c1ccc(-n2nnnc2-c2cccnc2)cc1,-4.14%,–
CN1c2ccc(C=O)c3c(C=O)ccc(c23)N(C)C1(C)C,–,6.51 µM (active)
CCCSc1nc2c(c(=O)[nH]c(=O)n2C)n1CCc1ccccc1,-5.55%,–
COc1ccc(Cl)cc1NC(=O)CN(C)C(=O)c1cc(-c2cccs2)nn1-c1ccccc1,-10.8%,–
COc1ccc(OC)c(C(=O)CSc2nnc(-c3cccs3)o2)c1,25.4%,–
Cc1noc(C)c1C(=O)N1CCOCC1,9.19%,–
COc1ccc(C(=O)Nc2nc(-c3ccc(S(=O)(=O)N4CCOCC4)cc3)cs2)cc1,–,11.6 µM (active)
NC(=O)c1sc2nc3c(c(-c4ccccc4)c2c1N)CCC3,–,4.11 µM (active)
CC(C)(C)OC(=O)Nc1ccc([C@@H](NC(=O)OC(C)(C)C)C(=O)OC(C)(C)C)cc1,6.05%,–
COc1ccc(C(C)(C)C)cc1NC(=O)CCN1C(=O)C2CCCCC2C1=O (stereo unspecified),4.35%,–
COC(=O)c1c(NC(=O)C2CC(C)=C(C)CC2C(=O)O)sc2c1CCCCC2 (stereo unspecified),-0.0644%,–
CC1(C)Oc2ccc3ccc(=O)oc3c2/C(=N/O)C1=O,1.95%,–
COc1ccc(CC(NC(C)=O)C(=O)NC2CCN(C(=O)c3ccc(OC)c(OC)c3)CC2)cc1OC (stereo unspecified),2.36%,–
O=C(c1ccccc1)N1CCN(C(=O)c2cc3nc(-c4ccccc4)cc(C(F)(F)F)n3n2)CC1,–,7.3 µM (active)
COc1ccc(C(C)=O)cc1COc1ccc(Cl)c(C)c1,-6.19%,–
CCCCC(=O)NNC(=S)NC(=O)C(c1ccccc1)c1ccccc1,-4.87%,–
CS(=O)(=O)c1ccc2nc(NC(=O)c3ccc(N4CCCC4=O)cc3)sc2c1,-12.2%,–
Cc1ccnc(N2CCN(C(=O)CSc3nc4ccccc4nc3N3CCCCC3)CC2)c1,–,12.6 µM (active)
CN1CCC(N(C)S(=O)(=O)c2ccc(NC(=O)c3cccc(C#N)c3)cc2)CC1,0.329%,–
Cc1ccc(NC(=S)NCCc2ccc(Cl)cc2)c(C)c1,1.86%,–
O=C(Nc1nnc(C2=COCCO2)o1)c1ccc([N+](=O)[O-])s1,-9.08%,–
CC(=O)c1sc(NC(=O)CCN2C(=O)C3CC=CCC3C2=O)nc1-c1ccccc1 (stereo unspecified),-10.9%,–
c1ccc2c(NCC3CCCO3)nc(-c3ccncc3)nc2c1 (stereo unspecified),–,18.4 µM (active)
COc1ccccc1C(=O)NCCC(=O)NCC(c1ccco1)N1CCCCC1 (stereo unspecified),10.2%,–
